# Beta apoptosis: inhibitors of cytokine-induced beta cell apoptosis, primary screen, luminescence; INS-1E cytokine-induced death, ATP luminescence, 48 h; percent of positive-control rescue, neutral wells zero; 300,000 tested, 0.8% active; protection from apoptosis, % (concentration not given with the values);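 active = Every replicate reaches about 75%, or at least half do and their mean reaches it too, limit read from the data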;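 also: higher means more ATP so stronger rescue from cytokine killing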
# CSC inhib: cancer stem cell viability inhibitors, primary screen, luminescence; cancer stem cell-like cells viability; inhibition, % at 7.5 µM; 300,000 tested, 1.1% active; AID 2717, 2010; in the data active = inhibition above about 75%; tested in HMLE shEcad cells
# Shn3 3UTR inh: reduction of Shn3 3'UTR firefly luciferase signal, primary screen, Schnurri-3 inhibitor project, cell-based, Clone20 osteoblasts, set 2; AID 588674, 2011; 360,000 tested, 0.52% active; Clone20 osteoblast Shn3 3'UTR firefly luciferase, 24 h; inhibition, % at 12.5 µM;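 active = mean inhibition of at least 75% with every replicate also reaching 75%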
# Mdm2-MdmX inh: inhibitors of human Mdm2-MdmX association, primary screen, cell-based, luminescence, split luciferase, SaOS-2, uHTS; Protein Mdm4 (Homo sapiens) + E3 ubiquitin-protein ligase Mdm2 (Homo sapiens), …; SaOS-2 split-luciferase Mdm2/MdmX complementation; inhibition, % at 8 µM; 330,000 tested, 3% active; AID 485346, 2010;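 active = inhibition of at least 50% at 8 µM in the primary screen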
# Gli-Sufu antag: Gli-Sufu pathway antagonists, primary screen, luciferase luminescence, Sufu-KO-LIGHT cells, uHTS. Sufu-KO-LIGHT fibroblasts, Gli luciferase reporter luminescence. inhibition, % at 5 µM. 340,000 tested, 0.74% active;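 active = inhibition above about 55%, limit read from the data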
# PAX8 reporter: inhibitors of PAX8-driven TPO luciferase reporter, primary screen, RMG-I cells, single concentration; SteadyGlo, 24 h; inhibition, % at 12.6 µM; 360,000 tested, 1.2% active; AID 652154, 2013;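 active = mean replicate inhibition at least 60% with every replicate also reaching 60%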;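 also: luciferase light reporting Pax8 driven TPO promoter activity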
# Gli antag conf: Gli-SUFU pathway antagonists, confirmation, single concentration, luciferase luminescence, Sufu-KO-LIGHT cells | shares compounds with Gli-Sufu antag | Gli luciferase reporter | inhibition, % at 5 µM | 2,500 tested, 40% active;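 active = mean inhibition at 5 µM reaching about 45%, limit read from the data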
# Gli cytotox: cytotoxicity in Sufu-KO-LIGHT cells, confirmation, cytotoxicity control for Gli-SUFU antagonist project, cell-based, ATP luminescence, single concentration; shares compounds with Gli-Sufu antag; cytotoxicity, % at 5 µM; 2,500 tested, 32% active; AID 651994, 2013;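 active = mean cytotoxicity at 5 µM above about 25%, limit read from the data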;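 also: cells exposed to compound overnight for roughly 16 to 18 hours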
# Wnt3a cs: Wnt3a reporter signal inhibition, confirmation, counter-screen for Gli-SUFU antagonist project, Wnt-LIGHT cells, luminescence, single concentration; shares compounds with Gli-Sufu antag; inhibition, % at 6.25 µM; AID 651995, 2013; 2,500 tested, 20% active; Wnt3a-driven luciferase reporter;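 active = mean inhibition above about 25%, limit read from the data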
# Hits are given with their value; 0 = inactive; - = not tested or not shown. Compounds with a hit are over-represented: about 4% of the library has one in this group of screens.
SMILES,Beta apoptosis,CSC inhib,Shn3 3UTR inh,Mdm2-MdmX inh,Gli-Sufu antag,PAX8 reporter,Gli antag conf,Gli cytotox,Wnt3a cs
COCC(=O)N(C)C[C@@H]1Oc2cc(C#CCC3CCCC3)ccc2S(=O)(=O)N([C@H](C)CO)C[C@@H]1C,-,-,-,-,-,0,-,-,-
Cc1cc(C)c(/C=N/NC(=O)c2nnn(-c3nonc3N)c2COc2ccc(F)cc2)c(C)c1,0,0,0,0,0,0,0,0,0
COCCNC(=O)CSCc1nc(-c2ccc(SC)cc2)oc1C,0,0,0,0,55,0,66,0,0
c1ccc(-c2cn(-c3ccccc3)c3[n+]2CCCS3)cc1,0,0,0,0,68,0,69,33,33
CC(C)NC(=O)N1C[C@@H]2[C@H](c3ccccc31)[C@H](CO)N2C(=O)c1ccc(F)cc1,-,-,-,-,-,0,-,-,-
O=C(Nc1nc(=O)c2ccccc2s1)c1ccccc1,0,0,0,0,0,0,-,-,-
C[C@@H]1CCCCO[C@@H](CN(C)C(=O)Cc2ccccc2)[C@H](C)CN([C@@H](C)CO)C(=O)c2cc(NC(=O)Nc3cccc4ccccc34)ccc2O1,-,-,-,-,-,0,-,-,-
COCC(=O)N1CC(=O)N2[C@H](C1)[C@H](c1ccc(-c3ccncc3)cc1)[C@@H]2CO,-,-,-,-,-,0,-,-,-
NC1(C#Cc2ccc3c(=O)c4ccccc4sc3c2)CCCCC1,0,0,0,0,0,0,-,-,-
CCOc1cc(C(=O)N/N=C/C(Br)=C/c2ccccc2)cc(OCC)c1OCC,0,0,0,0,0,-,64,47,0
O=C(Cn1cc(C(F)(F)F)ccc1=O)N/N=C/c1ccc(Cl)c(Cl)c1,0,0,0,0,0,0,0,0,0
Cc1ccccc1N1C(=O)CC(Sc2nnc(-c3ccccc3)o2)C1=O (stereo not drawn),0,0,0,0,0,-,-,-,-
CCS(=O)(=O)c1nc(S(=O)(=O)c2ccc(C)cc2)c(N2CCOCC2)s1,0,0,0,0,0,0,0,0,0
N=c1nc2n(cc1F)C1OC(CO)C(O)C1O2 (stereo not drawn),-,-,0,-,55.5,0,46.9,26.4,36.0
CNC(=O)C[C@@H]1CC[C@@H]2[C@H](COc3ccc(NC(=O)c4cnccn4)cc3C(=O)N2C)O1,-,-,-,-,-,0,-,-,-
COC(=O)c1c(NC(=S)NN2CCOCC2)sc2c1CCCC2,0,0,0,0,0,0,-,-,-
CCC(=O)c1ccccc1OCCCN1CCC(Cc2ccccc2)CC1,0,0,0,0,0,0,0,33.4,0
O=C(Cc1cccs1)Nc1nnc(COc2ccccc2)s1,0,0,0,0,99,0,0,0,0
COc1ccc(NC(=O)Nc2ccc3c(c2)[C@H]2C[C@@H](CC(=O)O)O[C@@H](CO)[C@H]2O3)cc1,-,-,-,-,-,0,-,-,-
COc1cc([C@@H]2C[C@H]3CN(c4ccccc4)C(=O)[C@]34CCCN24)cc(OC)c1OC,0,0,0,0,0,0,-,-,-
COc1ccc(NC(=O)c2cccc(N3C(=O)C4C5C=CC(C5)C4C3=O)c2)c(OC)c1 (stereo not drawn),0,0,0,0,0,0,-,-,-
Cc1cc(C)c(S(=O)(=O)N2CCN(C(=O)c3c(C)nn(-c4ccccc4)c3Cl)CC2)c(C)c1,-,-,0,-,97.5,0,0,0,0
O=C(C1CCCCC1)N1CCN(c2ccnc3cc(Cl)ccc23)CC1,0,0,0,0,0,0,57,0,0
Cc1nc2ccccc2n1CC(=O)NC(C)C1CC2CCC1C2 (stereo not drawn),0,0,0,0,60,0,54,0,0
CCSc1nc2cc(OC)c(OC)cc2c(=O)n1CCc1ccccc1,0,0,0,0,0,-,-,-,-

# Screening results deposited in PubChem by several laboratories.
